These results are taken from PubChem BioAssay (Tox21).

SMILES strings stand for the structures. Inconclusive results are not listed. Where a call stands in place of a potency, no number is given. Activity calls are given as the source filed them. Calls follow the shape of the dose curve; as a rule, active = well fitted cell-killing curve with a large enough effect in the repeat runs; inconclusive = weak or mixed curves, or effect the other way; inactive = no such curve, though single readings can be large or run the other way.

The test in a line: Caspase-3/7 induction in CHO-K1 cells by small molecules, qHTS cell viability counter screen (AID 1346979). Also: nearly all actives have a fitted effect of over 35% in size. The following applies: CellTiter-Fluor fluorescence, 17 h; series mostly up to 92.4 µM. The essentials: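 Seeding: 1,500 CHO-K1 cells/well. Rest: 5hr, 37C. Treatment: compounds in DMSO, 16hr. Read: CellTiter-Fluor, 1hr, fluorescence.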
For orientation: In qHTS, concentration-response curves come from the screen itself.
Take `CCOP(=S)(OCC)SCSc1ccc(Cl)cc1`: the Potency result was “inactive”.
The same measure, in the same setting: then `CCOC(=O)N(C)C(=O)CSP(=S)(OCC)OCC`, with “inactive”; and `CCOP(=S)(Oc1cnc(C(C)(C)C)nc1)OC(C)C` (stereo not drawn), with “inactive”.
Same read-out and setting: for `CCCCN(CCCCO)N=O` the value was “inactive”.
Same read-out and setting: then `NC1=NC(=O)C(c2ccccc2)O1` (stereo not drawn), with “inactive”; and `CCC(Cl)[N+](=O)[O-]` (stereo not drawn), with “inactive”.
With `CCCSC(=O)Cl`, the Potency entry was “inactive”.
For the compound `CCN(CC)C(C)C(=O)c1ccccc1` (stereo not drawn), the Potency result was “inactive”.
The same measure, in the same setting: then `C[N+](=O)[O-]`, with “inactive”; and `ClCC(Cl)Cl`, with “inactive”.
The same measure, in the same setting: for `CC(=O)C(Cl)Cl` the value was “inactive”.
As for `CC1=C(C(=O)O)N2C(=O)[C@@H](N)[C@H]2SC1`, the activity change, negative = cytotoxicity is 7.27% [at 19 µM] (inactive).
On to `CCOc1nc(C(Cl)(Cl)Cl)ns1`, for which the Potency entry is “inactive”.
The same measure, in the same setting: for `CNC(=O)Oc1cccc(C(C)C)c1` the value was “inactive”.
As to `ClC(Cl)C(Cl)Cl`, the Potency entry is “inactive”.
The same measure, in the same setting: for `CN1C[C@@H](NS(=O)(=O)N(C)C)C[C@@H]2c3cccc4c3c(cn4C)C[C@H]21` the value was “inactive”; for `CC(C=O)Cc1ccc2c(c1)OCO2` (stereo not drawn), “inactive”; for `CCCCOP(=O)(O)OCCCC`, “inactive”.
Still for that read-out and setting: for `Cc1cccc(C#N)c1` the value was “inactive”.
Still for that read-out and setting: for `O=[N+]([O-])c1cc(Cl)c(Cl)c(Cl)c1` the value was “inactive”.
As for `Nc1ccccc1Cl`, the Potency entry was “inactive”.
`O=C1c2ccccc2C(=O)c2ccccc21`: the activity change, negative = cytotoxicity is 11.3% [at 19 µM] (inactive).
Consider `CNC(=O)Oc1c(C(C)(C)C)cc(C)cc1C(C)(C)C`, for which the Potency entry is “inactive”.
For the compound `N#CCBr`, the Potency entry is “inactive”.
The same measure, in the same setting: then `CCSC(=O)N(CC)C1CCCCC1`, with “inactive”.
As for `CNC(=O)Oc1ccc(N(C)C)c(C)c1`, the Potency result was “inactive”.
Same read-out and setting: for `c1cc2c(c(N3CCNCC3)c1)OCCO2` the value was “inactive”; for `OC(Cn1cncn1)(c1ccc(F)cc1)c1ccccc1F` (stereo not drawn), “inactive”.
